Common to all, as to details: mRNA level, 48 h; actives raise or lower the signal
Read-out in test [1]: Pro-epidermal growth factor (Homo sapiens) (UniProt P01133)
In words: LTEA_HepaRG_EGF: Life Technologies and Expression Analysis (LTEA) Assay for Epidermal growth factor (EGF) using HepaRG (AID 2283489). A digest of the protocol:
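Differentiated human HepaRG cells, plated 48 h then switched to serum-free induction medium, were exposed for 48 h to test chemicals (8-point half-log series, top 100 uM, 0.5% DMSO). EGF mRNA was quantified by qRT-PCR, normalized to ACTB, GAPDH, POLR2A.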

Read-out in test [2]: Early growth response protein 1 (EGR1) transcription factor, EGR1 (gene 1958)
In words: LTEA_HepaRG_EGR1: Life Technologies and Expression Analysis (LTEA) Assay for Early growth response protein 1 (EGR1) transcription factor using HepaRG (AID 2283490). A digest of the protocol:
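HepaRG, 48 h exposure, 8-pt half-log series from 100 uM, 0.5% DMSO vehicle; EGR1 transcript by TaqMan qRT-PCR (Fluidigm array), housekeeping-normalized; bidirectional fit relative to DMSO baseline.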

Read-out in test [3]: Ezrin (EZR), EZR (gene 7430)
Nature of the test: LTEA_HepaRG_EZR: Life Technologies and Expression Analysis (LTEA) Assay for Ezrin (EZR) using HepaRG (AID 2283491). A digest of the protocol: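 Read-out is EZR transcript level by qRT-PCR, normalized to three housekeeping genes and fitted bidirectionally against the DMSO control. Human HepaRG cells received test chemicals for 48 h at eight half-log concentrations up to 100 uM in 0.5% DMSO.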

Read-out in test [4]: Cytochrome P450 3A7 (Homo sapiens) (UniProt P24462)
In words: LTEA_HepaRG_CYP3A7: Life Technologies and Expression Analysis (LTEA) Assay for CYP3A7 using HepaRG (AID 2283492). A digest of the protocol: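 HepaRG cells plated 48 h, then dosed in serum-free induction medium for 48 h at 8 concentrations (top 100 uM, half-log steps, 0.5% DMSO). CYP3A7 mRNA by qRT-PCR, normalised to ACTB/GAPDH/POLR2A; bidirectional fit versus DMSO.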

Read-out in test [5]: CYP3A5 (gene 1577)
In words: LTEA_HepaRG_CYP3A5: Life Technologies and Expression Analysis (LTEA) Assay for CYP3A5 using HepaRG (AID 2283493). A digest of the protocol:
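qRT-PCR read-out: CYP3A5 transcript in HepaRG lysates, housekeeping-normalized (ACTB/GAPDH/POLR2A), fitted bidirectionally against 0.5% DMSO baseline. Exposure 48 h, eight half-log concentrations up to 100 uM, duplicates.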

Read-out in test [6]: Fatty Acid-Binding Protein 1 (FABP1), FABP1 (gene 2168)
Nature of the test: LTEA_HepaRG_FABP1: Life Technologies and Expression Analysis (LTEA) Assay for Fatty Acid-Binding Protein 1 (FABP1) using HepaRG (AID 2283494). A digest of the protocol: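 qRT-PCR readout of FABP1 transcript (normalized to three housekeeping genes) after 48 h chemical exposure of HepaRG cells; eight concentrations, half-log steps, max 100 uM, 0.5% DMSO vehicle; gain or loss fitted relative to DMSO baseline.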

Read-out in test [7]: Cytochrome P450 4A22 (Homo sapiens) (UniProt Q5TCH4)
Nature of the test: LTEA_HepaRG_CYP4A22: Life Technologies and Expression Analysis (LTEA) Assay for Cytochrome P450 4A22 (CYP4A22) using HepaRG (AID 2283495). The method in brief: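 qRT-PCR of CYP4A22 mRNA (Fluidigm TaqMan, normalized to three housekeeping genes) after 48 h chemical exposure of HepaRG cells; 8-point half-log series, top 100 uM, 0.5% DMSO vehicle. Bidirectional curve fitting vs DMSO baseline.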

Read-out in test [8]: Cytochrome P450 7A1 (Homo sapiens) (UniProt P22680)
Nature of the test: LTEA_HepaRG_CYP7A1: Life Technologies and Expression Analysis (LTEA) Assay for Cytochrome P450 7A1 (CYP7A1) using HepaRG (AID 2283496). The method in brief:
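Using 0.5% DMSO as vehicle and baseline, chemicals were tested in duplicate over an 8-point range from 100 uM on HepaRG cells for 48 h; qRT-PCR signals were normalised to ACTB, GAPDH and POLR2A.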

Read-out in test [9]: Glutathione S-Transferase (GSTA2), GSTA2 (gene 2939)
In words: LTEA_HepaRG_GSTA2: Life Technologies and Expression Analysis (LTEA) Assay for Glutathione S-Transferase (GSTA2) using HepaRG (AID 2283497). A digest of the protocol: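 qRT-PCR readout of GSTA2 transcript, normalized to three housekeeping genes, fitted bidirectionally against 0.5% DMSO baseline. Differentiated HepaRG cells received compound for 48 h at 8 concentrations (top 100 uM, half-log steps).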

Read-out in test [10]: Glutamate-cysteine ligase catalytic (GCLC), GCLC (gene 2729)
Nature of the test: LTEA_HepaRG_GCLC: Life Technologies and Expression Analysis (LTEA) Assay for Glutamate-cysteine ligase catalytic (GCLC) using HepaRG (AID 2283498). A digest of the protocol:
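HepaRG, 48 h exposure, 8-pt half-log series from 100 uM, 0.5% DMSO vehicle; TaqMan qRT-PCR for GCLC mRNA, housekeeping-normalized; bidirectional curve fit vs DMSO baseline.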

Read-out in test [11]: growth arrest and DNA damage 45 (GADD45G), GADD45G (gene 10912)
In words: LTEA_HepaRG_GADD45G: Life Technologies and Expression Analysis (LTEA) Assay for growth arrest and DNA damage 45 (GADD45G) using HepaRG (AID 2283499). A digest of the protocol: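 Differentiated human HepaRG cells in serum-free induction medium were exposed for 48 h to 8 half-log concentrations up to 100 uM in 0.5% DMSO, in duplicate. GADD45G mRNA was measured by TaqMan qRT-PCR, normalised to ACTB, GAPDH and POLR2A, and fitted bidirectionally against DMSO.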

Read-out in test [12]: Glutamate-cysteine ligase regulatory (GCLM), GCLM (gene 2730)
Nature of the test: LTEA_HepaRG_GCLM: Life Technologies and Expression Analysis (LTEA) Assay for Glutamate-cysteine ligase regulatory (GCLM) using HepaRG (AID 2283500). The method in brief:
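HepaRG, 48 h dosing, 100 uM top, half-log x8, 0.5% DMSO vehicle. Readout: GCLM mRNA by TaqMan qRT-PCR, housekeeping-normalized (ACTB/GAPDH/POLR2A). Curves fit bidirectionally vs DMSO baseline.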

Read-out in test [13]: Glutathione S-transferase M3 (GSTM3), GSTM3 (gene 2947)
In words: LTEA_HepaRG_GSTM3: Life Technologies and Expression Analysis (LTEA) Assay for Glutathione S-transferase M3 (GSTM3) using HepaRG (AID 2283501). A digest of the protocol: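 Differentiated HepaRG cells in serum-free induction medium were exposed in duplicate for 48 h to 8 half-log concentrations up to 100 uM in 0.5% DMSO. GSTM3 mRNA was measured by TaqMan qRT-PCR, normalized to ACTB/GAPDH/POLR2A, and fitted bidirectionally versus DMSO.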

Read-out in test [14]: Heat shock 70 kDa protein 1 (HSPA1A), gene 3303
In words: LTEA_HepaRG_HSPA1A: Life Technologies and Expression Analysis (LTEA) Assay for Heat shock 70 kDa protein 1 (HSPA1A) using HepaRG (AID 2283502). The method in brief: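 HepaRG, 48 h exposure, 8-pt half-log CRC from 100 uM in 0.5% DMSO, duplicates. Readout: TaqMan qRT-PCR of HSPA1A mRNA, housekeeping-normalized (ACTB/GAPDH/POLR2A). Bidirectional fit vs 0.5% DMSO baseline.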

Read-out in test [15]: Hypoxia-inducible factor 1-alpha (Homo sapiens) (UniProt Q16665)
In words: LTEA_HepaRG_HIF1A: Life Technologies and Expression Analysis (LTEA) Assay for Hypoxia-inducible factor 1 (HIF1A) Trancription factor using HepaRG (AID 2283503). A digest of the protocol: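 Gain- or loss-of-signal HIF1A mRNA changes are fitted against a DMSO baseline. HepaRG cultures receive eight concentrations, highest 100 uM, for 48 h in serum-free induction medium with 0.5% DMSO.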

Read-out in test [16]: 3-Hydroxy-3-Methylglutaryl-CoA Synthase 2 (HMGCS2), HMGCS2 (gene 3158)
In words: LTEA_HepaRG_HMGCS2: Life Technologies and Expression Analysis (LTEA) Assay for 3-Hydroxy-3-Methylglutaryl-CoA Synthase 2 (HMGCS2) using HepaRG (AID 2283504). The method in brief: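 Differentiated human HepaRG cells were exposed in duplicate for 48 h in serum-free induction medium to eight concentrations (top 100 uM, half-log steps, 0.5% DMSO). HMGCS2 mRNA was quantified by TaqMan qRT-PCR, normalised to ACTB, GAPDH and POLR2A, then fitted bidirectionally against DMSO.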

Read-out in test [17]: HGF (gene 3082)
Nature of the test: LTEA_HepaRG_HGF: Life Technologies and Expression Analysis (LTEA) Assay for Hepatocyte Growth Facto (HGF) using HepaRG (AID 2283505). A digest of the protocol:
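Differentiated human HepaRG cells in serum-free induction medium were exposed in duplicate for 48 h to eight concentrations (top 100 uM, half-log steps, 0.5% DMSO). HGF mRNA was quantified by qRT-PCR, normalized to ACTB, GAPDH and POLR2A.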

Read-out in test [18]: Insulin Like Growth Factor 1 (IGF1), IGF1 (gene 3479)
Nature of the test: LTEA_HepaRG_IGF1: Life Technologies and Expression Analysis (LTEA) Assay for Insulin Like Growth Factor 1 (IGF1) using HepaRG (AID 2283506). The method in brief:
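qRT-PCR readout of IGF1 mRNA, normalized to three housekeeping genes, after 48 h chemical exposure of HepaRG cells. Concentrations: 8-point half-log series, top 100 uM, 0.5% DMSO vehicle. Gain or loss fitted against DMSO baseline.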

Read-out in test [19]: Interleukin 6 (IL6), IL6 (gene 3569)
Nature of the test: LTEA_HepaRG_IL6: Life Technologies and Expression Analysis (LTEA) Assay for Interleukin 6 (IL6) using HepaRG (AID 2283509). The method in brief:
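qRT-PCR read-out of IL6 transcript, normalized to three housekeeping genes, after 48 h chemical exposure of HepaRG cells; 8-point half-log series, top 100 uM, 0.5% DMSO vehicle. Bidirectional curve fitting against DMSO baseline.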

Read-out in test [20]: Insulin-like growth factor-binding protein 1 (IGFBP1), IGFBP1 (gene 3484)
Nature of the test: LTEA_HepaRG_IGFBP1: Life Technologies and Expression Analysis (LTEA) Assay for Insulin-like growth factor-binding protein 1 (IGFBP1) using HepaRG (AID 2283508). A digest of the protocol: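 Differentiated human HepaRG cells in serum-free induction medium were exposed in duplicate for 48 h to eight concentrations, top 100 uM with half-log dilutions, in 0.5% DMSO. Transcript levels came from qRT-PCR normalised to ACTB, GAPDH and POLR2A, fitted bidirectionally against DMSO.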

A word on the AC50: it is the concentration at which the activity in the assay is half-maximal.

The source made the active and inactive calls. The calls were made as follows: active = hit-call score of the fitted dose curve at least 0.9, where 1 is the maximum; inactive = score below 0.9.

Chain of Hypoxia-inducible factor 1-alpha (Homo sapiens) (Q16665 whole entry, looked up): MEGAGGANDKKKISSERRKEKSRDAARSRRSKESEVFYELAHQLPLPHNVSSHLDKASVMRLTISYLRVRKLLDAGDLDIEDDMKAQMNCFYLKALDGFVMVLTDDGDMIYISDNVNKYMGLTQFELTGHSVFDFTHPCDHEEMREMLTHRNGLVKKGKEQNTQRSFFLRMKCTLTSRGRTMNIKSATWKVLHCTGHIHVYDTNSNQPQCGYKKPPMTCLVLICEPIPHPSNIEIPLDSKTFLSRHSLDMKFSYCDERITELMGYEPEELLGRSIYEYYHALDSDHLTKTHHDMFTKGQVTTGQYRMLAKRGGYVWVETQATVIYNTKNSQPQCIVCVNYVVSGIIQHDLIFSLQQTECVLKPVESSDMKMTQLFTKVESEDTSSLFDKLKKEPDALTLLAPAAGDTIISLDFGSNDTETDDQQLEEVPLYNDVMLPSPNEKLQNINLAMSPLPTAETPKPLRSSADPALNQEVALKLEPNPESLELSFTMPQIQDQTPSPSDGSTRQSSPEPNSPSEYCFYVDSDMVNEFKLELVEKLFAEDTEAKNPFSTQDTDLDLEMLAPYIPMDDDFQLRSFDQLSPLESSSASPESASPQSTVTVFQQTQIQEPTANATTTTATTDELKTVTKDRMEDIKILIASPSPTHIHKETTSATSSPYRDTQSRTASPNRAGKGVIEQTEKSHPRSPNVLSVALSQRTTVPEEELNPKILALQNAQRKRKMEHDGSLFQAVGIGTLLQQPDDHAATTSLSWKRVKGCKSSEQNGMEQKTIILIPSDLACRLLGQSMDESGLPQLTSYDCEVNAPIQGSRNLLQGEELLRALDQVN
Chain of Cytochrome P450 3A7 (Homo sapiens) (P24462 whole entry, looked up): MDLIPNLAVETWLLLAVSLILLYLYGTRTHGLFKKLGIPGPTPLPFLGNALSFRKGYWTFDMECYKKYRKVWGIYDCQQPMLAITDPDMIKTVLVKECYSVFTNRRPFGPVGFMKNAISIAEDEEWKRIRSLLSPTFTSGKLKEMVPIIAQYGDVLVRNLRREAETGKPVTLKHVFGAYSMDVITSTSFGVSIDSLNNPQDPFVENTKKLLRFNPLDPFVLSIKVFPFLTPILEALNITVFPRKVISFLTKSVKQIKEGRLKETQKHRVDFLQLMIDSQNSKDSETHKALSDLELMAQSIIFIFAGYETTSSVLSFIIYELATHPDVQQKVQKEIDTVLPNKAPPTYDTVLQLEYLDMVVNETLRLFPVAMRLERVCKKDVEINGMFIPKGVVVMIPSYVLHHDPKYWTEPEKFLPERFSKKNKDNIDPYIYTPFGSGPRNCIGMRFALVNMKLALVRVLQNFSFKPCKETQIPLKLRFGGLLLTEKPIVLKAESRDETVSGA

In the case of `CC(C)(C)CC(C)(C)c1ccc(O)cc1`, the outcome in [1], in [2], in test [3], in test [4], in test [5] and in test [6] was inactive. In addition, the call in test [8], in [9], in test [10], in test [11], in [12] and in test [13] was inactive. Moreover, the call in test [14], in test [15], in test [16], in test [17], in test [18] and in [19] was inactive. Moreover, in test [7], the AC50 was 50 µM (active).
On to `CC(C)(OO)c1ccccc1`, for which the result in [1], in test [2], in test [3], in [4], in test [5] and in test [6] was inactive. The compound was classed as inactive in [7], in [8], in test [9], in [10], in test [11] and in [12]. Besides, the outcome in [13], in test [14], in test [15], in test [16], in test [17] and in test [18] was inactive. Further, the compound was classed as inactive in test [20] and in test [19].
Regarding `O=C(O)C(F)(F)C(F)(F)C(F)(F)C(F)(F)C(F)(F)C(F)(F)F`, the compound was classed as inactive in [1], in [2], in [3], in test [5], in test [8] and in test [9]. Besides, the outcome in test [10], in test [11], in test [12], in [13], in test [14] and in [15] was inactive. For the same compound, the result in test [17], in [18], in [20] and in test [19] was inactive. Further, the AC50 in [4] was 35 µM (active); in test [6], 22.5 µM (active); in test [7], 21.4 µM (active); in test [16] it was 22 µM (active).
Turning to `CN(C)N=O`, the outcome in test [1], in test [2], in [3], in [4], in [5] and in [6] was inactive. For the same compound, the compound was classed as inactive in test [7], in test [8], in test [9], in test [10], in test [11] and in test [12]. Also, the compound was classed as inactive in test [13], in test [14], in [15], in [16], in test [17] and in test [18]. In addition, the call in test [20] and in test [19] was inactive.
